# High-throughput results deposited in PubChem BioAssay by National Center for Advancing Translational Sciences (NCATS).
# In the library only some 1.1% were active in any assay of this set; here they are far more common.
# HTT ATP protect – qHTS Multiplex Assay to Identify Dual Action Probes in a Cell Model of Huntington: Cytoprotection (ATP); PC12 HTT-Q103 induced, cytoprotection, ATP luminescence, 40 h; Potency, µM (titrated, usually from 56.4 µM), actives largely listed as activators; 230,000 tested, 0.14% active; AID 1471, 2008; further: nearly all actives have a fitted effect of over 45% in size
#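 PC12 cells with ecdysone-inducible HTT exon 1 Q103-GFP, induced with 100 nM tebufenozide and co-treated with library compounds in a dose series (1536-well, 1500 cells/well). Cytoprotection read as ATP content by ATPlite luminescence.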
# LMNA splice mod – qHTS Assay for Modulators of Lamin A Splicing. 200,000 tested, 0.01% active. AID 1487, 2009. Potency, µM (doses to about 46.1 µM), actives largely listed as inhibitors. HeLa LMNA splicing GFP/RFP minigene ratio, 48 h; active means well fitted inhibition curve with a large enough effect in the signal ratio, with a control signal flat, not every such curve was filed as active; inconclusive means small, poorly fitted or top-dose-only effect, or effect the other way, or a change in a side signal; the % refers to the signal ratio
#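 S3 HeLa stable clones carrying a lamin A-EGFP splicing minigene plus DsRed2 were seeded at 600 cells/well in Opti-MEM with 2% FBS, pin-dosed and incubated 48 h at 37°C. Acumen cytometry (488 nm) gave the GFP/RFP total-intensity ratio.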
# NPSR antag – qHTS Assay for Antagonists of the Neuropeptide S Receptor: cAMP Signal Transduction; CHO-NPSR cells, cAMP TR-FRET, antagonist mode; Potency, µM (doses to about 38.3 µM), most hits filed as inhibitors; 220,000 tested, 1% active; AID 1461, 2008; further: nearly all actives have a fitted effect of over 50% in size
# Target sequence (Q6W5P4 whole entry, looked up): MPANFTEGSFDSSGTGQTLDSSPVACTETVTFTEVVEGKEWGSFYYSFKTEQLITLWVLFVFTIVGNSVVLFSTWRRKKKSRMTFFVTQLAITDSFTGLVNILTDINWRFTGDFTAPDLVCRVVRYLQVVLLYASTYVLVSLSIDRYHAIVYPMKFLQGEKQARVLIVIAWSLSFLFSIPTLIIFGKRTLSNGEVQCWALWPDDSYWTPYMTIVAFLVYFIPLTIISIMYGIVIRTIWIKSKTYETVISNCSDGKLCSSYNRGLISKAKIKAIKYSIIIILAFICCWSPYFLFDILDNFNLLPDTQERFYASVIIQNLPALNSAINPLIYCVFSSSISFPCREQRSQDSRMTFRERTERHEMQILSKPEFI
# CBFb-RUNX1 inh – qHTS Assay for Compounds Blocking the Interaction Between CBF-beta and RUNX1 for the Treatment of Acute Myeloid Leukemia. Potency, µM (series often up to 59.8 µM), usual class: inhibitors. Runt-related transcription factor 1 (Homo sapiens) + Core-binding factor subunit beta …. AlphaScreen CBFb-His/RUNX1-biotin binding, biochemical. 230,000 tested, under 10 active
#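 Interaction loss through any mechanism counts as activity. Pre-formed complex of His-CBF-beta and biotin-RUNX1 (30 nM apiece) is incubated with compound 15 min, then with 50 ng nickel and 50 ng streptavidin beads for 90 min before AlphaScreen detection.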
# MBNL1-CUG inh – qHTS Assay for Inhibitors of MBNL1-poly(CUG) RNA binding | Muscleblind-like protein 1 (Homo sapiens), Q9NR56 | TR-FRET MBNL1-His/biotin-(CUG)12 binding, 665/545 ratio | Potency, µM (titrated, usually from 57.5 µM), usual class: inhibitors | 280,000 tested, 0.036% active | AID 2675, 2010; active means well fitted inhibition curve with a large enough effect in the signal ratio, with a control signal flat, not every such curve was filed as active; inconclusive means small, poorly fitted or top-dose-only effect, or effect the other way, or a change in a side signal; inactive means no such curve, though single readings can be large or run the other way; the % refers to the signal ratio
#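 Ratiometric TR-FRET (665 over 545 nm, excitation 340 nm) tracks disruption of MBNL1-His/biotin-(CUG)12 complex after 60 min at room temperature, with compounds at 92 nM to 58 uM final.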
# HttQ103 aggreg – qHTS Multiplex Assay to Identify Dual Action Probes in a Cell Model of Huntington: Aggregate Formation (GFP); PC12 HttQ103-GFP aggregates, Acumen cytometry, 40 h; Potency, µM (series often up to 46.1 µM), hits mostly inhibitors; 220,000 tested, 1.1% active; further: nearly all actives have a fitted effect of over 60% in size
#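 Read-out: GFP aggregate count by laser scanning cytometer (488 nm excitation, 500-530 nm emission, 1–25 µm objects >6 SD above background). Cells: PC12, inducible HTTex1-Q103-GFP, 100 nM tebufenozide; compounds titrated.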
# Hits are given with their value; i = inactive; ? = inconclusive; nt = no result shown; [ ] = remark or other dose. Unless noted, the call rests on the fitted dose curve; in most records, active means well fitted curve in the direction sought with a large enough effect; inconclusive means small, poorly fitted or top-dose-only effect, or another doubt; inactive means no such curve, though single readings can be large; an effect the other way counts as inactive or inconclusive.
SMILES,HTT ATP protect,LMNA splice mod,NPSR antag,CBFb-RUNX1 inh,MBNL1-CUG inh,HttQ103 aggreg
Cc1oc(C)c2c(=O)ccc3c(c12)OC(N)=C(C#N)C3c1ccccc1Cl (configuration not stated),i,i,10µM,i,?,?
CS(=O)c1nc(-c2ccc(Br)cc2)cc(-c2ccccc2)c1C#N (configuration not stated),i[0.074 µM],?,13µM,i,i,?
Cc1ccc(C(=O)NCC(c2ccco2)S(=O)(=O)c2ccc(Cl)cc2)cc1C (configuration not stated),nt,i,nt,nt,nt,nt
COC(=O)[C@H](CCSC)NC(=O)c1ccc(NC[C@@H](N)CS)cc1-c1ccccc1,nt,nt,nt,i,nt,nt
N[C@@]1(C(=O)O)CO[C@H]2[C@H](C(=O)O)[C@H]21,i,nt,nt,i,nt,nt
COc1cccc(-n2nc(C#N)c(Cl)cc2=O)c1,i,nt,i,i,?,3.5µM
Cc1cccc2cc(C#N)c(SCC(=O)NCC3CCCO3)nc12 (configuration not stated),i[10 µM],i,?,i,i,i
CC(=O)Nc1ccc(OCCC[n+]2ccccc2)cc1,i[10 µM],i,i,i,i,i[9.22 µM]
CCCN(Cc1cc2cc(C)ccc2[nH]c1=O)C(=O)c1cccc(OC)c1,i[0.074 µM],?,i,i,i,10µM
O=C(NC1CCCC1)c1cc2c(ccc3ccccc32)o1,i,i,i,i,i,11µM
CCCCc1nc2c(c3c1C[C@H](C)OC3)CN(S(=O)(=O)CCCC)CC2,i[10 µM],i[9.22 µM],nt,i[13.1 µM],nt,nt
CCc1c(C)c2cc(Cl)c(O)c(CN(C)C)c2oc1=O,i[0.074 µM],i,i,i,i,3.16µM
COc1ccc(C(=O)Nc2cccc(-c3cn4ccsc4n3)c2)c(OC)c1,nt,i,nt,nt,nt,nt
CN1c2ccccc2C(C)(C)[C@]12C=Cc1cc(O)ccc1O2,i,?,13µM,i,i,i
CN1C(=O)CSc2ccc(NC(=O)N3CCN(c4ccccn4)CC3)cc21,i[10 µM],?,i,i,i,?
O=C(CCn1cnc2onc(-c3ccc(F)cc3)c2c1=O)N1CCN(c2cccc(Cl)c2)CC1,nt,i,nt,nt,nt,nt
CCCCCCCC1=Cc2ccc(F)cc2C(C(C(C)=O)C(=O)OC)N1C(=O)OC (configuration not stated),i,i[9.22 µM],nt,i,nt,nt
CCCCCCCCCCCCCCCC[n+]1ccc(/C=N/O)cc1,i[10 µM],i,5.01µM,i,i,8.91µM
CC(C)C1=CC2=CC[C@H]3[C@@](C)(CCC[C@]3(C)C(=O)O)[C@@H]2CC1,i,nt,nt,nt,nt,nt
CN(C)c1cc[n+](Cc2c(Cl)cccc2Cl)cc1,i[10 µM],?,i,i,i,8.9µM
COc1ccc(NC(=O)Cn2c(SCc3ccc(C)cc3)nc3cccnc32)c(OC)c1,nt,i,nt,nt,nt,nt
OC[C@@H]1O[C@@H](n2cnc3c(NCCc4ccccc4)ncnc32)[C@@H](O)[C@H]1O,i[1.9 µM],nt,nt,nt,nt,nt
Cc1ccc(C)c(NC(=O)CCC(=O)N/N=C/c2cc([N+](=O)[O-])ccc2O)c1,i[10 µM],?,i,i,?,i[9.22 µM]
CN(C)C=Nc1ncc2c3ccccc3n(Cc3ccccc3)c2c1C#N,i,?,i,i,i,i
Cc1sc2ncnc(NCCN3CCOCC3)c2c1C,i,?,i,i,i,11µM
CCCc1nc(SCC(=O)N2CCC(Cc3ccccc3)CC2)c2c(=O)n(C)c(=O)n(C)c2n1,i,i,?,i,?,25µM
